From the supplement of paper PMC9262897, “Low-cost anti-mycobacterial drug discovery using engineered E. coli” (Nature Communications, 2022)
Counter-ions that a name gives are not always drawn. ± gives the standard deviation of the averaged measurements.

Key:
Experiment in all cases: growth (OD600 after 10 h); higher = more growth (less inhibition)
[1] = system: E. coli TESEC Alr+ wild-type control; conditions: compound 0.1 mM; raw OD600 reference: median of DMSO wells 0.241, cell-free background 0.041
Method: (§1)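 TESEC Mtb Alr E. coli, or the Alr+ wild-type control, in 384-well plates with Prestwick library compounds at 0.1 mM and 1% DMSO, across arabinose induction levels of 1E3 to 1E7 nM. Growth is read as OD600 after 10 h at 37 °C in triplicate biological replicates.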

E. coli TESEC Mtb Alr [2] = conditions: compound 0.1 mM
Method: as §1

E. coli TESEC Mtb Asd = conditions: compound 0.1 mM
Method: (§2)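 TESEC E. coli strains in which the native enzyme is deleted and replaced by arabinose-inducible Mtb Asd, DapB, CysH or TrpD, each grown in its selective medium. Strains were screened against the Prestwick library at 0.1 mM and 1% DMSO in 384-well format at low and high arabinose induction. Growth is read as OD600 after 10 h in triplicate.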

E. coli TESEC Mtb DapB = conditions: compound 0.1 mM
Method: as §2

[3] = system: E. coli TESEC Alr+ wild-type control; conditions: compound 0.1 mM; raw OD600 reference: median of DMSO wells 0.49, cell-free background 0.052
Method: (§3)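 TESEC Mtb Alr E. coli (ΔaraC ΔtolC ΔentC Δalr ΔdadX, arabinose-inducible Mtb Alr) or the Alr+ wild-type control strain, grown in defined M9-fructose medium without D-alanine in 96-well plates with Prestwick library compounds at 0.1 mM and 1% DMSO. Low Alr induction is 0.1 µM arabinose and high induction is 10 mM arabinose.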

E. coli TESEC Mtb Alr [4] = conditions: compound 0.1 mM; remark: listed apart in the source
Method: as §3

[5] = arabinose 1000 nM, raw OD600 reference: median of DMSO wells 0.294, cell-free background 0.041
[6] = arabinose 10000 nM, raw OD600 reference: median of DMSO wells 0.264, cell-free background 0.041
[7] = arabinose 100000 nM, raw OD600 reference: median of DMSO wells 0.201, cell-free background 0.041
[8] = arabinose 1000000 nM, raw OD600 reference: median of DMSO wells 0.193, cell-free background 0.041
[9] = arabinose 10000000 nM, raw OD600 reference: median of DMSO wells 0.146, cell-free background 0.041
[10] = arabinose induction (level): High, raw OD600 reference: median of DMSO wells 0.331, cell-free background 0.041
[11] = arabinose induction (level): Low, raw OD600 reference: median of DMSO wells 0.417, cell-free background 0.041
[12] = arabinose induction (level): High, raw OD600 reference: median of DMSO wells […], cell-free background 0.041
[13] = arabinose induction (level): Low, raw OD600 reference: median of DMSO wells 0.227, cell-free background 0.041
[14] = arabinose 100 nM, raw OD600 reference: median of DMSO wells 0.413, cell-free background 0.052
[15] = arabinose 10000000 nM, raw OD600 reference: median of DMSO wells […], cell-free background 0.052

Row | SMILES | growth [1] | growth (E. coli TESEC Mtb Alr [2]; [5]) | growth (E. coli TESEC Mtb Alr [2]; [6]) | growth (E. coli TESEC Mtb Alr [2]; [7]) | growth (E. coli TESEC Mtb Alr [2]; [8]) | growth (E. coli TESEC Mtb Alr [2]; [9]) | growth (E. coli TESEC Mtb Asd; [10]) | growth (E. coli TESEC Mtb Asd; [11]) | growth (E. coli TESEC Mtb DapB; [12]) | growth (E. coli TESEC Mtb DapB; [13]) | growth [3] | growth (E. coli TESEC Mtb Alr [4]; [14]) | growth (E. coli TESEC Mtb Alr [4]; [15])
1 | CCCNCC(O)COc1ccccc1C(=O)CCc1ccccc1 (configuration not stated) [Propafenone hydrochloride] | 0.201 ± 0.0092 | 0.241 ± 0.019 | 0.281 ± 0.012 | 0.176 ± 0.015 | 0.124 ± 0.0027 | 0.155 ± 0.006 | 0.144 ± 0.007 | 0.345 ± 0.02 | 0.173 ± 0.01 | 0.185 ± 0.015 | 0.452 ± 0.022 | 0.412 ± 0.009 | 0.285 ± 0.0058
2 | CCCCc1nc(Cl)c(CO)n1Cc1ccc(-c2ccccc2-c2nnn[nH]2)cc1 [Losartan] | 0.204 ± 0.0085 | 0.281 ± 0.015 | 0.258 ± 0.0039 | 0.209 ± 0.026 | 0.161 ± 0.0058 | 0.1297 ± 0.0011 | 0.23 ± 0.017 | 0.409 ± 0.0075 | 0.195 ± 0.015 | 0.228 ± 0.018 | 0.495 ± 0.071 | 0.4187 ± 0.0032 | 0.279 ± 0.0092
3 | C/C=C(/C(=C/C)c1ccc(O)cc1)c1ccc(O)cc1 [Dienestrol] | 0.0526 ± 0.0075 | 0.0496 ± 0.0047 | 0.0394 ± 0.0002 | 0.0419 ± 0.0015 | 0.0393 ± 0.0001 | 0.0759 ± 0.031 | 0.0492 ± 0.0033 | 0.0498 ± 0.0031 | 0.122 ± 0.035 | 0.0554 ± 0.0074 | 0.139 ± 0.14 | 0.0576 ± 0.014 | 0.05137 ± 0.00032
4 | CN1C(=O)OC(C)(C)C1=O [Trimethadione] | 0.242 ± 0.0071 | 0.283 ± 0.0076 | 0.269 ± 0.012 | 0.202 ± 0.014 | 0.185 ± 0.0082 | 0.1382 ± 0.00081 | 0.297 ± 0.098 | 0.409 ± 0.037 | 0.193 ± 0.0086 | 0.229 ± 0.042 | 0.553 ± 0.073 | 0.423 ± 0.011 | 0.344 ± 0.02
5 | N[C@H]1CONC1=O [(S)-(-)-Cycloserine] | 0.247 ± 0.0025 | 0.0382 ± 0.001 | 0.0389 ± 0.0016 | 0.217 ± 0.0065 | 0.188 ± 0.012 | 0.108 ± 0.0032 | 0.329 ± 0.034 | 0.354 ± 0.038 | 0.211 ± 0.015 | 0.276 ± 0.051 | 0.558 ± 0.063 | 0.045 ± 0.00044 | 0.13 ± 0.0078
6 | COc1ccc(CN2CCN(C(c3ccc(F)cc3)c3ccc(F)cc3)CC2)c(OC)c1OC [Lomerizine hydrochloride] | 0.119 ± 0.0034 | 0.126 ± 0.0034 | 0.0765 ± 0.0014 | 0.137 ± 0.0039 | 0.05757 ± 0.00049 | 0.0717 ± 0.0016 | 0.0685 ± 0.0042 | 0.0562 ± 0.0023 | 0.0966 ± 0.0085 | 0.0956 ± 0.013 | 0.233 ± 0.0047 | 0.248 ± 0.018 | 0.0708 ± 0.013
7 | CCC(=O)OCC(=O)[C@@]1(OC(=O)CC)[C@H](C)C[C@H]2[C@H]3[C@H]([C@@H](O)C[C@@]21C)[C@@]1(C)C=CC(=O)C=C1C[C@H]3Cl [Alclometasone dipropionate] | 0.21 ± 0.0058 | 0.318 ± 0.028 | 0.277 ± 0.017 | 0.226 ± 0.07 | 0.127 ± 0.022 | 0.217 ± 0.065 | 0.209 ± 0.013 | 0.459 ± 0.032 | 0.198 ± 0.0033 | 0.215 ± 0.0041 | 0.492 ± 0.04 | 0.401 ± 0.0078 | 0.241 ± 0.04
8 | CCCC1O[C@@H]2C[C@H]3[C@@H]4CCC5=CC(=O)C=C[C@]5(C)[C@H]4[C@@H](O)C[C@]3(C)[C@]2(C(=O)CO)O1 (some centres not stated) [Budesonide] | 0.1456 ± 0.0011 | 0.187 ± 0.0064 | 0.247 ± 0.0047 | 0.166 ± 0.015 | 0.112 ± 0.0012 | 0.141 ± 0.0021 | 0.309 ± 0.023 | 0.31 ± 0.025 | 0.167 ± 0.0066 | 0.231 ± 0.0093 | 0.449 ± 0.02 | 0.4337 ± 0.004 | 0.269 ± 0.0039
9 | CC[C@H](C)C(=O)O[C@H]1C[C@H](O)C=C2C=C[C@H](C)[C@H](CC[C@@H](O)C[C@@H](O)CC(=O)O)[C@H]21 [Pravastatin] | 0.229 ± 0.013 | 0.309 ± 0.0081 | 0.297 ± 0.013 | 0.222 ± 0.024 | 0.185 ± 0.019 | 0.152 ± 0.0073 | 0.323 ± 0.015 | 0.37 ± 0.059 | 0.209 ± 0.0069 | 0.225 ± 0.025 | 0.455 ± 0.03 | 0.4188 ± 0.0036 | 0.337 ± 0.026
10 | CCCC(=O)Nc1ncnc2c1ncn2[C@@H]1O[C@@H]2COP(=O)(O)O[C@H]2[C@H]1OC(=O)CCC [Bucladesine sodium salt] | 0.25 ± 0.0053 | 0.31 ± 0.019 | 0.275 ± 0.0043 | 0.206 ± 0.015 | 0.189 ± 0.0065 | 0.138 ± 0.012 | 0.355 ± 0.06 | 0.47 ± 0.008 | 0.2 ± 0.016 | 0.218 ± 0.014 | 0.565 ± 0.093 | 0.405 ± 0.011 | 0.362 ± 0.013
11 | CC[N+](C)(C)c1cccc(O)c1 [Edrophonium chloride] | 0.258 ± 0.011 | 0.294 ± 0.012 | 0.266 ± 0.004 | 0.227 ± 0.03 | 0.192 ± 0.012 | 0.144 ± 0.0031 | 0.384 ± 0.013 | 0.403 ± 0.013 | 0.203 ± 0.017 | 0.27 ± 0.098 | 0.437 ± 0.029 | 0.401 ± 0.015 | 0.346 ± 0.029
12 | CCOC(=O)c1ccc(OC(=O)CCCCCNC(=N)N)cc1 [Gabexate mesilate] | 0.15 ± 0.014 | 0.179 ± 0.0036 | 0.158 ± 0.0034 | 0.109 ± 0.0039 | 0.0891 ± 0.0033 | 0.14 ± 0.0019 | 0.135 ± 0.015 | 0.147 ± 0.017 | 0.177 ± 0.0061 | 0.16 ± 0.011 | 0.495 ± 0.029 | 0.396 ± 0.013 | 0.123 ± 0.0081
13 | CCC[C@H](N[C@@H](C)C(=O)N1[C@H](C(=O)O)C[C@@H]2CCCC[C@@H]21)C(=O)OCC [Perindopril] | 0.252 ± 0.01 | 0.309 ± 0.0092 | 0.286 ± 0.0037 | 0.208 ± 0.016 | 0.198 ± 0.024 | 0.149 ± 0.0041 | 0.225 ± 0.016 | 0.392 ± 0.033 | 0.198 ± 0.01 | 0.239 ± 0.041 | 0.555 ± 0.1 | 0.431 ± 0.0091 | 0.325 ± 0.0072
14 | CN1CCN(CCCN2c3ccccc3Sc3ccc(S(=O)(=O)N(C)C)cc32)CC1 [Thioproperazine dimesylate] | 0.181 ± 0.0045 | 0.165 ± 0.0059 | 0.196 ± 0.0078 | 0.195 ± 0.0039 | 0.106 ± 0.0049 | 0.173 ± 0.0023 | 0.171 ± 0.017 | 0.246 ± 0.049 | 0.2 ± 0.024 | 0.249 ± 0.0047 | 0.409 ± 0.041 | 0.404 ± 0.0053 | 0.232 ± 0.0024
